PubChem BioAssay AID588549 (Broad Institute, 2011)
The whole screen tested about 360,000 compounds, of which about 780 (0.22%) were called active. The sample holds actives, similar compounds and a random draw of the others, so the mix is not that of the screen. Rule as the data show it: active = inhibition above about 8.5% (passing the limit was not always enough); inconclusive = no clear call, values can overlap the other calls.

System: Mycobacterium tuberculosis FadD28 fatty-acid-AMP ligase
Assay: inhibitors of FadD28 bisubstrate probe binding, primary screen, biochemical, fluorescence polarization, single point (AID 588549)
Conditions: at 12.5 µM, active compounds read high

SMILES	inhibition
O=C(Cn1ccc([N+](=O)[O-])n1)NCc1cccs1	-2.06% (inactive)
CC(=O)c1c(N2CCN(c3ccc(F)cc3)CC2)nc(=S)n(-c2ccccc2)c1C	-1.67% (inactive)
C=CCn1c(SCc2cc(C(=O)OC)c(C)o2)nnc1-c1ccncc1	-3.43% (inactive)
COc1ccc(OC)c(S(=O)(=O)N(C)CC(=O)N2CCN(c3ccccc3)CC2)c1	-3.85% (inactive)
O=S(=O)(c1ccc(SCc2ccc(Br)cc2)nc1)N1CCOCC1	-1.66% (inactive)
Cc1ccc(C(O)P(=O)(OC(C)C)c2ccc(N(C)C)cc2)cc1 (stereo unspecified)	0.612% (inactive)
COc1cc(/C=C2/C(=O)NN(c3cccc(Cl)c3)C2=O)cc(Br)c1O	14.2% (active)
Cc1ccc(N(Cc2ccc(C(=O)Nc3ccccc3C(=O)NCc3ccco3)cc2)S(C)(=O)=O)cc1C	-1.65% (inactive)
COc1ccc(Br)cc1/C=N/Nc1ccc(S(=O)(=O)Nc2ccccc2C(=O)O)cc1[N+](=O)[O-]	-1.21% (inactive)
COc1ccc(SCc2noc(C(=O)NCC3CCCO3)c2C(=O)O)cc1 (stereo unspecified)	0.0895% (inactive)
Cc1ccc(N2CCN(S(=O)(=O)c3ccc(F)cc3)CC2)c(C)c1	-3.77% (inactive)
c1ccc(CCN2CN=C(Nc3nc4ccccc4o3)NC2)cc1	-1.13% (inactive)
O=C(CSc1nc2ccccc2o1)N1CCN(c2ccc(Cl)cc2)CC1	1.06% (inactive)
Cc1ccc(O)c(-c2cc(C(=O)Nc3c(C)n(C)n(-c4ccccc4)c3=O)[nH]n2)c1	-2.28% (inactive)
COc1cc(CCC(=O)Nc2ccncc2Cl)cc(OC)c1OC	-0.965% (inactive)
COc1ccc(Cl)cc1NC(=O)CN(C)C(=O)c1cn(-c2ccccc2)nc1-c1cccs1	-1.26% (inactive)
COc1ccc(C(CNC(=O)c2cccc(S(=O)(=O)Nc3ccccc3Cl)c2)N2CCOCC2)cc1 (stereo unspecified)	0.098% (inactive)
CC/C(=N\NC(=O)c1ccccc1Cl)c1ccc(Br)s1	-2.73% (inactive)
O=C(Cn1c2[n+](c3ccc(C(F)(F)F)cc31)CCCCC2)Nc1c(F)cccc1F	4.18% (inactive)

SMILES	inhibition
Cn1c(=O)n(CCc2ccccc2)c(=O)c2c1nc1n2CCCN1c1ccccc1	-3.89% (inactive)
COc1cc2c(C(=O)O)c(C)n(C)c2c2ccccc12	2.25% (inactive)
COC(=O)C1CC2=C(CC(C)(C)CC2=O)N(c2ccccc2)C1=O (stereo unspecified)	1.35% (inactive)
O=C1c2ccccc2C2=Nc3ccccc3SC(c3ccccc3F)C12 (stereo unspecified)	-4.89% (inactive)
CCOCN(C(=O)Cn1c(C(C)O)nc2ccccc21)c1c(C)cccc1CC (stereo unspecified)	-5.11% (inactive)
Cc1nn(Cc2ccccc2)c(C)c1C(=O)N1CCN(CC(=O)Nc2ccccc2Cl)CC1	-3.56% (inactive)
COc1cccc(/C=N/Nc2ccc(S(=O)(=O)Nc3ccccc3C(=O)O)cc2[N+](=O)[O-])c1O	35.4% (active)
Cc1ccc(S(=O)(=O)N(C)C)cc1NC(=O)COC(=O)c1c(C)noc1C	-3.04% (inactive)
CCCS(=O)(=O)Nc1c(C(=O)O)[nH]c2ccccc12	1.47% (inactive)
COc1cccc(OCC(O)CNC(=O)c2oc3c(C)c(C)ccc3c2C)c1 (stereo unspecified)	-2.55% (inactive)
COC(=O)c1ccc(CNC(=O)c2ccc(S(=O)(=O)N3CCCCCC3)cc2)cc1	1.15% (inactive)
O=C(Nc1cccc(-c2cccc(Cl)c2)c1)C1CCN(C2CCC2)CC1	-25.6% (inactive)
COc1ccccc1CNC(=O)CSc1nc(=O)n(Cc2ccncc2)c2c1CCC2	-0.173% (inactive)
OCc1ccc(-c2ccccc2)c(-c2ccccc2)c1	-0.325% (inactive)
COc1cc(CCC(=O)N2CCN(c3ccccc3Cl)CC2)cc(OC)c1OC	67.4% (active)
CCC(CC)c1nnc(NC(=O)c2nn(C)c(=O)c3ccccc23)s1	-1.39% (inactive)
O=C1NC(=O)N(c2ccccc2)C(=O)/C1=C/c1ccc([N+](=O)[O-])s1	25.4% (active)
CCN(CC(=O)NCc1cccs1)C(=O)c1cccc(S(=O)(=O)Nc2ccccc2OC)c1	-3.38% (inactive)
O=[N+]([O-])c1ccc(C=Nc2ccc(Cl)cc2Cl)s1	-1.01% (inactive)

SMILES	inhibition
CC1CCN(C(=O)c2cc3nc(C4CC4)cc(C(F)(F)F)n3n2)CC1	-2.25% (inactive)
CCCNC(=O)c1cc(C2CCCCN2C(=O)OC)on1 (stereo unspecified)	-0.481% (inactive)
COc1cccc(C(=O)Oc2cc(C)[nH]c(=O)c2[N+](=O)[O-])c1	-0.419% (inactive)
N#CCN(C(=O)COC(=O)C1CC2CCCC(C1)C2=O)c1ccccc1 (stereo unspecified)	0.44% (inactive)
Cc1cc(C)c(C#N)c(SCC(=O)N(CC(C)C)C2CCS(=O)(=O)C2)n1 (stereo unspecified)	-3.78% (inactive)
O=C(CSc1n[nH]c(=O)n1-c1ccccc1)Nc1ccccc1C(F)(F)F	-1.05% (inactive)
Cc1c(C(=O)CN2CCOCC2)[nH]c2ccccc12	-2.15% (inactive)
CC(Nc1ccccc1)c1cccnc1 (stereo unspecified)	-4.94% (inactive)
COc1ccccc1C(=O)NC(=S)NC12CC3CC(CC(C3)C1)C2	-0.832% (inactive)
CCCCN=C1N/C(=C\c2ccco2)C(=O)N1c1ccccc1	-0.549% (inactive)
COCCCNC(NC(=O)c1ccc(OC)cc1)C(Cl)(Cl)Cl (stereo unspecified)	-3.52% (inactive)
O=S(=O)(NCC1OCCc2ccccc21)c1ccccc1 (stereo unspecified)	-0.133% (inactive)
CCC(C)N1C(=O)S/C(=C/c2ccc(Sc3nc4ccccc4[nH]3)o2)C1=O (stereo unspecified)	-0.197% (inactive)
N[C@@H](Cc1ccccc1)C(=O)N1CCC(C(=O)NCC(=O)Nc2ccc(F)cc2)CC1	0.565% (inactive)
CN1C(=O)CC(c2ccccc2)C1=O (stereo unspecified)	-1.61% (inactive)
CC(=O)N1CCN(S(=O)(=O)c2ccc(C)c([N+](=O)[O-])c2)C1C(C)C (stereo unspecified)	-3.8% (inactive)
CC12CCC(=O)N1C(C(=O)Nc1ccc(F)c(F)c1F)CS2 (stereo unspecified)	-2.85% (inactive)
CCOC(=O)C(CC)/C(C)=N\NC(=O)c1cccc(C)c1 (stereo unspecified)	-0.964% (inactive)
